Test [1] in a line: qHTS assay to identify small molecule antagonists of the retinoic acid receptor (RAR) signaling pathway (AID 1159552; also: nearly all actives have a fitted effect of over 50% in size; also: potency is read from the fitted curve at half-maximal effect; as to activity, negative = inhibition: % is scaled to controls: 0 for no effect and ±100 for the full control effect). In outline: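 Luminescent RARE reporter read-out in C3RL4 cells: 6 hr co-treatment at 37 C of test compounds with retinol at 1 uM final. Cells plated overnight beforehand; luciferase reagent incubated 30 min at room temperature before reading.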
Test [2] in a line: qHTS assay to identify small molecule agonists of the retinoic acid receptor (RAR) signaling pathway (AID 1159553). Also: potency is read from the fitted curve at half-maximal effect. An outline of the steps:
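C3RL4 cells carrying a RARE luciferase reporter were plated overnight at 37 C, then exposed to compounds in DMSO for 6 hr at 37 C and 5% CO2. Luminescence was read 30 min after luciferase reagent addition at room temperature.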
A general note: qHTS replaces the single test concentration by a dilution series.

The nature of test [3]: qHTS assay to identify small molecule antagonists of the estrogen related receptor (ERR) signaling pathway from Tox21 library - cell viability counter screen (AID 1224834). Also: potency is read from the fitted curve at half-maximal effect; nearly all actives have a fitted effect of over 30% in size. In outline: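 ERR reporter cells were plated 6 h before compound addition, then exposed to test compounds in DMSO for 17.5 h at 37 C. Viability was read as CellTiter-Fluor fluorescence after a 30-minute incubation at 37 C.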

Test [4] deals with Luciferin 4-monooxygenase (Photinus pyralis) (UniProt P08659). The test can be described thus: qHTS assay to identify small molecule inhibitors of firefly luciferase (AID 1224835). Also: nearly all actives have a fitted effect of over 25% in size. Also: potency is read from the fitted curve at half-maximal effect. An outline of the steps: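 Quantitative HTS format; KM concentrations of both substrates. Purified P. pyralis FLuc activity quantified from luminescence images.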
Chain of Luciferin 4-monooxygenase (Photinus pyralis) (P08659 whole entry, looked up): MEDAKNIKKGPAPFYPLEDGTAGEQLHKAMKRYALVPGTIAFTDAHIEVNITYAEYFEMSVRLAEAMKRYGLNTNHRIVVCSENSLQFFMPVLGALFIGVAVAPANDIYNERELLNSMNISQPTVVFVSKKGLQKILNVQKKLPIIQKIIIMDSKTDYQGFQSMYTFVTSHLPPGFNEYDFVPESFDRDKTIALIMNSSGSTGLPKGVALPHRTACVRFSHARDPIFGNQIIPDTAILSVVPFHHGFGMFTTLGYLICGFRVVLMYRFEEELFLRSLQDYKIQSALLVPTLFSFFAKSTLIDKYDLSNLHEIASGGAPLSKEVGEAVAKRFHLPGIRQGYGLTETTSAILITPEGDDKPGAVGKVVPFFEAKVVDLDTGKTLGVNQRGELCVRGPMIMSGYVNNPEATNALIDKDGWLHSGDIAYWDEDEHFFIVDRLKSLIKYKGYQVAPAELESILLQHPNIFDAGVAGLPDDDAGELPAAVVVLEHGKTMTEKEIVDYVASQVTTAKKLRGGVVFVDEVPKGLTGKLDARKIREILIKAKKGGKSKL
Test [5] can be described thus: qHTS assay to identify small molecule antagonists of the estrogen related receptor (ERR) signaling pathway (AID 1224819; also: potency is read from the fitted curve at half-maximal effect; nearly all actives have a fitted effect of over 50% in size). An outline of the steps:
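ERR reporter cells were plated at 2,000 cells/well and left 6 h at 37 C/5% CO2 before pin-tool transfer of compounds in DMSO. After 18 h at 37 C, One-Glo was added and luminescence was read 30 min later at room temperature.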

Test [6] has as its system estrogen-related receptor alpha (ERRalpha) with PGC-1alpha coactivator, human. Kind of test: qHTS assay to identify small molecule antagonists of the estrogen related receptor signaling pathway with the pleiotropic PPARgamma coactivator (PGC) (AID 1224821; calls by dose curve;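 also: series mostly up to about 46 µM; % is scaled to controls: 0 for no effect and ±100 for the full control effect; lower luminescence signal means antagonism of PGC/ERR signalling; nearly all actives have a fitted effect of over 50% in size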). An outline of the steps: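 Luminescent read-out (One-Glo, 30 min at room temperature) following 18 h treatment of PGC/ERR cells at 37 C with compounds delivered in DMSO. Cells had settled 6 h at 37 C/5% CO2 before dosing.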

Test [7] can be described thus: qHTS assay to identify small molecule antagonists of the estrogen related receptor signaling pathway with the pleiotropic PPARgamma coactivator (PGC) cell viability counter screen (AID 1224822; also: potency is read from the fitted curve at half-maximal effect). In outline:
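PGC/ERR cells were seeded at 2,000 cells/well, rested 6 h at 37 C/5% CO2, then given compounds in DMSO by pin tool and incubated 17.5 h at 37 C. Viability came from CellTiter-Fluor fluorescence after 30 min.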

Test [8] is described as follows: qHTS assay to identify small molecule agonists of the estrogen related receptor signaling pathway with the pleiotropic PPARgamma coactivator (PGC) (AID 1224823). Also: % is scaled to controls: 0 for no effect and ±100 for the full control effect. In outline:
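Steps: plate PGC/ERR cells at 2,000 cells/well; incubate 6 h, 37 C/5% CO2; pin-transfer compounds (DMSO); incubate 18 h, 37 C; add One-Glo; 30 min RT; read luminescence.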

Several values for one entry are separate records, joined by “and”; a condition that tells them apart may be missing. Equal values may be shown once. Results filed as inconclusive are left out. Unmarked numbers belong to inactive results. Activity calls are given as the source filed them. Unless noted, calls follow the shape of the dose curve; as a rule, active = well fitted curve in the direction sought with a large enough effect in the repeat runs; inconclusive = weak or mixed curves; inactive = no such curve, though single readings can be large; an effect the other way counts as inactive or inconclusive.

As to `CCCCCCCCCCCCOC(=O)c1cc(O)c(O)c(O)c1`, the Potency entry in test [1] and in test [4] was “inactive” throughout. For the same compound, the Potency was 172 nM (active) and 386 nM (active) in test [2]; 60.9 µM (active) and 27.3 µM (active) in test [3].

With `O=C1NCN(c2ccccc2)C12CCN(CCCC(c1ccc(F)cc1)c1ccc(F)cc1)CC2`, the Potency is 29.8 µM (active) in test [1], 23.7 µM (active) in test [5], 22.8 µM (active) in test [7] and 26.6 µM (active) in test [3]. Besides, the outcome in test [6] and in test [8] was inactive. In addition, in test [4], the Potency entry is “inactive”.

`CC(C)c1ccc(O)c(C(C)C)c1`: the Potency entry in test [2] and in test [4] was “inactive” throughout.

With `CC(O)C#CC(C)O` (stereo not drawn), in test [1], the Potency is 30.3 µM (active). For the same compound, the Potency result in test [4] was “inactive”.

With `O=C(Nc1ccc(Cl)c(Cl)c1)c1cc(Cl)cc(Cl)c1O`, the Potency result in test [1] is “inactive”. Moreover, the results for the Potency in test [3] and in test [4] were 3.06 µM (active) and 3.99 µM (active), respectively.

Take `CC(=O)OC(OC(C)=O)c1ccc([N+](=O)[O-])o1`: the Potency in test [3] was 62.2 µM (active). In addition, the Potency result in test [4] was “inactive”.

For the compound `O=C1NCCN1CCN1CCC(c2cn(-c3ccc(F)cc3)c3ccc(Cl)cc23)CC1`, the Potency in test [1] and in test [3] was 26.6 µM (active) in each case. Also, the Potency result in test [4] is “inactive”.

As for `S=C(SSSSSSC(=S)N1CCCCC1)N1CCCCC1`, in test [1], the activity, negative = inhibition was -10.6% [at 19 µM]. Further, the Potency in test [4] is 6.22 µM (active).

Turning to `C=CC(=O)OCC(O)COc1ccccc1` (stereo not drawn), in test [4], the Potency result is “inactive”.

As for `COCC(=O)O[C@]1(CCN(C)CCCc2nc3ccccc3[nH]2)CCc2cc(F)ccc2[C@@H]1C(C)C`, the Potency in test [1] and in test [3] was 26.6 µM (active) each time. Besides, the Potency result in test [4] was “inactive”.

As for `Clc1ccc(C(Cn2ccnc2)OCc2ccsc2Cl)c(Cl)c1` (stereo not drawn), in test [3], the Potency was 21.1 µM (active). In test [4], the Potency entry was “inactive”.

Take `C[n+]1c2cc(N)ccc2cc2ccc(N)cc21` (tested in a mixture with another compound): the Potency in test [1] is 23.7 µM (active). The Potency result in test [4] is “inactive”.

Values taken from PubChem BioAssay (Tox21).
